# NALP3 yeast inh: inhibitors of NALP3 inflammasome in yeast; Yeast reconstituted NLRP3/ASC/caspase-1, beta-gal luminescence, 24 h; inhibition, % at 10 µM; hit rate 0.39% among 330,000;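 active = inhibition of 50% or more; inactive = inhibition below 50%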;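 note: plate controls were induced DMSO wells for no effect and uninduced yeast grown without galactose for full effect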
# TIM10 inh: inhibits growth of TIM10 yeast strain | S. cerevisiae TIM10 strain growth, BacTiter-Glo luminescence, 24 h | inhibition, % at 10 µM | hit rate 1.4% among 330,000;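 active = inhibition of 40% or more at the single tested concentration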;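 note: wild-type TIM10 isogenic control strain grown at permissive 25 °C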
# V-ATPase pHluor: regulators of yeast V-ATPase proton transport. S. cerevisiae, pHLuorin cytosolic pH fluorescence. hit rate 0.37% among 350,000. response, % at 10 µM. AID 504577; in the data active = response mostly above about 7.3%, no sharp cut-off; inactive = mostly below about 5.4%; note: actives read high
# tim23-1 inh: growth inhibitors of tim23-1 mutant yeast | S. cerevisiae tim23-1 growth, BacTiter-Glo luminescence, 24 h | inhibition, % at 20 µM | hit rate 1.3% among 330,000 | AID 463212;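 active = growth inhibition of the mutant yeast at or above 50%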;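 note: temperature-sensitive mutant grown at 25 °C; plate controls were DMSO-treated mutant yeast for no effect and medium wells lacking yeast for full effect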
# NALP1 yeast inh: inhibitors of NALP1 inflammasome in yeast. S. cerevisiae NALP1/ASC/caspase-1 growth, X-gal OD620, 72 h. inhibition, % at 10 µM. hit rate 0.61% among 280,000; in the data active = inhibition mostly above about 24%, no sharp cut-off; inactive = mostly below about 32%
# tim10-1 inh: tim10-1 yeast growth inhibition; S. cerevisiae tim10-1 ts strain growth, BacTiter-Glo, 24 h; inhibition, % at 20 µM; hit rate 2.2% among 330,000; AID 463190;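 active = inhibition of at least 40%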;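 note: mutant grown at 25 °C; 0% = DMSO wells with yeast and 100% = wells holding no yeast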
# tim10-1 conf: tim10-1 yeast growth inhibition, confirmed; hit rate 56% among 7,400; S. cerevisiae tim10-1 ts strain growth, BacTiter-Glo, 24 h; inhibition, % at 20 µM; shares compounds with tim10-1 inh;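 active = inhibition of yeast growth at or above a set limit in either of two repeat tests at 20 µM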;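 note: tim10-1 mutant grown at permissive 25 °C to find synthetic lethal compounds; 0% = DMSO yeast wells and 100% = medium wells without yeast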
# TIM10 conf: TIM10 yeast growth inhibition, confirmed; hit rate 63% among 4,600; shares compounds with TIM10 inh; S. cerevisiae tim10 strain growth, BacTiter-Glo luminescence, 24 h; inhibition, % at 10 µM; AID 463215;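 active = inhibition of yeast growth at or above a set limit in either of two replicates at 10 µM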;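 note: this counterscreen used the strain with wild-type TIM10; 0% = yeast with DMSO and 100% = medium wells lacking yeast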
# tim23-1 confirm: tim23-1 yeast growth inhibition, confirmed; shares compounds with tim23-1 inh; S. cerevisiae tim23-1 growth, BacTiter-Glo luminescence, 24 h; inhibition, % at 20 µM; hit rate 83% among 4,400; AID 463218;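 active = inhibition above about 39% in either of two replicate wells at 20 µM, limit read from the data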;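 note: temperature-sensitive tim23-1 mutant grown at 25 °C; 0% = DMSO wells with yeast and 100% = medium wells without yeast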
# * hit, by the source's call; · = no result given. Only some compounds are listed: those with a hit (about 4.2% of all), similar ones and a draw of the others.
SMILES,NALP3 yeast inh,TIM10 inh,V-ATPase pHluor,tim23-1 inh,NALP1 yeast inh,tim10-1 inh,tim10-1 conf,tim23-1 confirm,others
N#Cc1sc(NCc2ccccc2)nc1Cl,3.6,11.4,-1.3,39.8,-7.4,40.7*,22.0,·,
c1ccc2c(c1)OCCc1c-2[nH]c2ccccc12,15.1,20.0,-0.6,60.8*,11.4,46.2*,41.5*,58.0*,
CCOc1ccc(N2C(=O)CC(Sc3nc4ccc(OCC)cc4s3)C2=O)cc1 (centres undefined),18.8,-7.2,2.6,-20.4,·,-4.9,·,·,
CC(C)(C)N(Cc1ccccc1)C(=O)COC(=O)c1ccc([N+](=O)[O-])o1,23.7,26.8,-2.6,52.8*,·,45.0*,31.1,45.9*,
O=C(Nc1ccc(N2CCN(C(=O)c3cccs3)CC2)cc1)c1ccc([N+](=O)[O-])o1,14.9,71.6*,2.2,71.2*,-5.0,71.7*,74.4*,85.0*,TIM10 conf=77.2*
CC1=NN(C(N)=S)C(=O)C1N=Nc1ccc(Cl)cc1Cl (centres undefined),39.0,46.4*,-2.5,64.1*,16.9,57.0*,55.8*,73.2*,TIM10 conf=58.0*
COc1ccc(NC(=O)CN(C)C(=O)c2c(C)nn(Cc3ccc(C)cc3)c2Cl)cc1,2.0,0.9,-0.8,5.6,·,9.9,·,·,
Cn1nc(C(=O)Nc2cccc(Cl)c2)cc1C(=O)Nc1cccc(Cl)c1,23.5,-21.2,-2.6,11.8,9.7,-13.0,·,·,
CC(=O)Cc1nsc(NC(=O)c2ccc(-c3ccccc3Cl)o2)n1,10.9,25.4,3.9,51.0*,30.2,48.5*,43.4*,51.4*,
COc1ccc(Nc2nc(-c3ccccc3)nc3ccccc23)cc1,25.1,39.0,-0.8,67.5*,3.9,51.7*,40.0*,63.0*,
CC(Nc1nc(-c2ccccc2O)nc2ccccc12)c1ccccc1 (centres undefined),6.8,21.5,0.1,44.3,-7.2,27.8,·,·,
c1ccc(Cn2nnnc2CN2CCOCC2)cc1,-3.1,7.0,3.9,6.0,-7.2,8.5,·,·,
COc1ccc(/C(N)=N/OC(=O)c2ccc3c(c2)OCO3)cc1OC,10.2,47.0*,3.5,59.5*,-3.7,69.1*,75.0*,56.1*,TIM10 conf=46.1*
CCCCNC(=O)Nc1nc2ccc(CC)cc2s1,18.1,40.0,-1.7,27.9,7.2,35.3,·,·,TIM10 conf=29.9
Clc1nssc1=Nc1ccc(Br)cc1,·,·,0.8,·,8.7,·,·,·,
O=C(O)CCCC(=O)Nc1nc2n(n1)C(c1ccc(F)cc1)CC(c1ccc(Cl)cc1)N2 (centres undefined),7.1,4.4,-0.5,-1.8,9.6,11.1,·,·,
CN1/C(=C/C2CC(=O)N(c3ccc([N+](=O)[O-])cc3)C2=O)C(C)(C)c2ccccc21 (centres undefined),-0.4,51.4*,-1.6,51.1*,15.4,66.3*,61.7*,66.0*,TIM10 conf=41.9*
Cc1cccc2cccnc12,7.1,-4.6,-0.1,-7.2,·,-14.8,·,·,
Cc1ccc(C(=O)NNc2ncnc3c2cnn3C)cc1,0.0,10.0,-1.8,10.3,-20.7,-0.4,·,·,
CN(C1CCCCC1)S(=O)(=O)c1cc2c(cc1Cl)NC(=O)CO2,21.2,6.2,-3.2,51.1*,1.4,47.5*,6.5,33.8,
CCCCN(C)Cc1c(C)[nH]c2c(Cl)cccc2c1=O,19.3,7.2,3.0,7.8,20.8,4.3,·,·,
Cc1nn(-c2ccccc2)c(C)c1/C=N/NC(=O)c1ccc(F)cc1,-1.7,12.5,4.1,16.4,·,20.4,·,·,
CCC(=O)c1cccc(-c2ccccc2)c1CC,·,·,-9.6,·,·,·,·,·,
O=C(N/N=C/c1ccccc1O)NC12CC3CC(CC(C3)C1)C2,14.0,28.8,0.0,71.3*,12.1,44.4*,36.5*,67.8*,
O=S1(=O)N=C(Oc2ccccc2)c2ccccc21,16.7,6.0,0.2,4.4,5.3,5.8,·,·,
SMILES,NALP3 yeast inh,TIM10 inh,V-ATPase pHluor,tim23-1 inh,NALP1 yeast inh,tim10-1 inh,tim10-1 conf,tim23-1 confirm,others
Cc1ccc(NC(=O)C(C)c2ccc([N+](=O)[O-])cc2)cc1Cl (centres undefined),11.6,58.7*,-0.6,51.4*,35.2,57.9*,59.2*,60.8*,TIM10 conf=48.4*
COc1ccc(C(=O)Oc2cc(C)[nH]c(=O)c2[N+](=O)[O-])c(OC)c1,0.8,-0.5,-1.5,7.0,13.1,0.7,·,·,
COc1cc(/C=C(/C#N)C(=O)NCc2ccccc2)cc(OC)c1OC,14.6,34.0,1.1,62.6*,-21.5,55.0*,49.1*,60.5*,
Clc1ccc(/C(Cc2nc3ccccc3[nH]2)=N\Nc2ccccc2)cc1,30.6,55.9*,1.6,52.9*,28.5*,46.2*,21.6,45.2*,TIM10 conf=56.0*
COc1ccccc1OCC(=O)N(Cc1nc(-c2ccccc2)no1)C1CCCCC1,32.8,26.8,-0.1,52.3*,16.7,41.7*,31.5*,51.1*,
CCOC(=O)C(C(=O)OCC)C(C(=O)OCC)N1CCOCC1 (centres undefined),12.1,68.0*,12.1*,56.8*,101.4*,62.7*,60.4*,59.0*,TIM10 conf=71.0*
C[C@H]1CN([C@@H](C)CO)C(=O)CCCn2nncc2CO[C@@H]1CN(C)Cc1ccc(Cl)c(Cl)c1,·,·,0.7,·,·,·,·,·,
O=C1OC(c2ccc(F)cc2)=N/C1=C\C=C/c1ccccc1,7.1,37.3,-2.5,76.3*,-33.0,50.4*,39.9*,-35.0,
C=CC[n+]1c(-c2ccc(Cl)cc2Cl)csc1Nc1ccc(NC(C)=O)cc1,21.8,36.8,2.9,66.7*,-3.4,59.5*,58.5*,78.5*,
O=C(NC(=S)Nc1cccc(C(F)(F)F)c1)c1ccc2nonc2c1,16.7,26.9,1.8,55.7*,-8.1,50.7*,22.3,63.0*,
CC(C)OC(=O)/C(C#N)=C\c1cccnc1,7.0,0.5,-0.4,0.5,-8.1,4.3,·,·,
CCN(CC)CCN(C(=O)c1ccc2c(c1)CCCC2)c1nc2cc(OC)c(OC)cc2s1,28.0,49.4*,4.2,65.8*,15.3,61.1*,39.9*,61.3*,TIM10 conf=46.4*
O=C(/C=C/c1ccccc1)NNC(=O)c1cccc(Cl)c1,22.0,-8.2,0.2,-12.1,-3.9,-6.8,·,·,
Cc1[nH]n(C(N)=S)c(=O)c1N=Nc1ccc2ccccc2c1,·,·,2.3,·,8.9,·,·,·,
